Measurements from PubChem BioAssay (Tox21).
Results filed as inconclusive are left out. The source made the active and inactive calls. Calls follow the shape of the dose curve; as a rule, active = well fitted activation curve with a large enough effect in the signal ratio in the repeat runs (not every such curve was filed as active); inconclusive = weak or mixed curves; inactive = flat fitted curve, though single readings scatter; the % refers to the signal ratio.

Test: qHTS assay to identify small molecule agonists of the hypoxia (HIF-1) signaling pathway (AID 1224846)
Settings: HRE-bla ME-180 cells, beta-lactamase ratio, 17 h; series mostly up to 76.8 µM; activation: at the top concentration
Summary of the method: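 Agonist mode reporter screen. ME-180 cells stably expressing bla under HRE control received test compounds in DMSO for 17 hrs (37C, 5% CO2), and beta-lactamase activity was then detected with the CCF4-AM FRET substrate.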
% is scaled to controls: 0 for no effect and ±100 for the full control effect.

| SMILES | outcome | activation |
| --- | --- | --- |
| O=P(OC(CCl)CCl)(OC(CCl)CCl)OC(CCl)CCl | inactive |  |
| CC1=CCC2CC1C2(C)C (stereo unspecified) | inactive |  |
| O=S1(=O)CC=CC1 | inactive |  |
| FC(F)(F)c1ccc(Cl)c(Cl)c1 |  | -2.1% (inactive) |
| Nc1ccccc1[N+](=O)[O-] | inactive |  |
| CC(C)CC(=O)CC(C)C | inactive |  |
| CC(c1cc2ccccc2s1)N(O)C(N)=O (stereo unspecified) | inactive |  |
| c1c[nH]cn1 | inactive |  |
| CC(C)(C)[C@@H](O)[C@@H](Cc1ccc(Cl)cc1)n1cncn1 | inactive |  |
| OCCOCCN1CCN(C2=Nc3ccccc3Sc3ccccc32)CC1 | inactive |  |
| CC(O)COCC(C)O (stereo unspecified) | inactive |  |
| c1ccc2scnc2c1 | inactive |  |
| Cc1ccc2oc(=O)ccc2c1 | inactive |  |
| CCc1cccc(C)c1N | inactive |  |
| CCCCC(CC)COC(=O)CS (stereo unspecified) | inactive |  |
| c1ccc(OCCOc2ccccc2)cc1 | inactive |  |

| SMILES | outcome | activation |
| --- | --- | --- |
| CCCCCCCCCCCCCCCO | inactive |  |
| O=C(O)c1ccc2c(c1)C(=O)OC2=O | inactive |  |
| COc1ccc(Nc2ccccc2)c(C)c1 | inactive |  |
| O=C(O)c1cc(C(=O)O)cc(S(=O)(=O)O)c1 | inactive |  |
| CCCCCCCCCC | inactive |  |
| CC(=O)CC(=O)Nc1ccccc1 | inactive |  |
| Cc1cc(C)c(C)cc1C | inactive |  |
| CCCCCCCCCCCCCCO | inactive |  |
| CCCSc1ccc2nc(NC(=O)OC)[nH]c2c1 |  | 1.94% [at 35.5 µM] (inactive) |
| C=C(C)C(=O)O[C@H]1C[C@@H]2CC[C@@]1(C)C2(C)C |  | -2.21% (inactive) |
| Cc1ccc(S(N)(=O)=O)cc1 | inactive |  |
| C=CCOC(=O)c1ccccc1C(=O)OCC=C | inactive |  |
| O=C(O)[C@H](O)[C@@H](O)[C@H](O)[C@H](O)CO | inactive |  |
| O=S(=O)(O)c1ccc2ccccc2c1 | inactive |  |
| CCCCC(CC)COC(=O)C(C#N)=C(c1ccccc1)c1ccccc1 (stereo unspecified) | inactive |  |
